The structures appear in SMILES notation. Screen size: about 360,000 compounds; about 3,000 (0.83%) were called active. What follows is part of a selection rich in actives, with near analogues and random picks from the rest. Unmarked numbers belong to inactive results. Cut-off read from the data, not from the text of the source: active = inhibition above about 38%; inactive = the rest.

The target in the assay is G-protein coupled receptor 183 (Homo sapiens) (UniProt P32249). The assay can be described thus: EBI2 receptor antagonists, beta-arrestin recruitment, primary screen, cell-based, luminescence, 7a,25-OHC stimulation, uHTS (AID 651636).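 Note: enzyme fragment complementation signal reports receptor beta-arrestin coupling in cells; 0% = agonist plus DMSO wells and 100% = wells without agonist.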 Particulars: 7a,25-OHC stimulated, at 5 µM, stronger effect = higher value.
Chain of G-protein coupled receptor 183 (Homo sapiens) (P32249 whole entry, looked up, the tested form may be a part): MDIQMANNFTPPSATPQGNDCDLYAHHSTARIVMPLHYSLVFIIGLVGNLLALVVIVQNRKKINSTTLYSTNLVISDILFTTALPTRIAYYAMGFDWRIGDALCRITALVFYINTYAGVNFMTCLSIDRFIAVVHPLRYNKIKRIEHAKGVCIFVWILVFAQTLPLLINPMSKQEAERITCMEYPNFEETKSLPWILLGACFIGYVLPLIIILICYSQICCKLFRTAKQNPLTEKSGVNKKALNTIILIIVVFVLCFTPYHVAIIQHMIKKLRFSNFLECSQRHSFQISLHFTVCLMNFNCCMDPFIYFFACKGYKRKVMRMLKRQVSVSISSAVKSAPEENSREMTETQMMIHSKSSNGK
Turning to `Cc1cccn2c(=O)c(/C=C(\C#N)S(=O)(=O)c3ccc(Cl)cc3)c(N3CCC(C(N)=O)CC3)nc12`, the inhibition was -5.33%. Then `Cc1c(Br)c([N+](=O)[O-])nn1CC(=O)N1CCN(Cc2ccccc2)CC1`, with -9.97%.

For the molecule `Fc1ccccc1/C=N/Nc1cc(N2CCCCC2)ncn1`, the inhibition was 53.8% (active). Then `CC1=C(C(=O)N(C(C)C)C(C)C)CC(CC(=O)NCC2CCCCC2)C(=O)N1Cc1ccccc1` (configuration not stated), with 3.31%; and `COCCCNc1ccn2nc(-c3ccc(CC(C)C)cc3)cc2n1`, with 36.9%; and `Cc1cccc(C(=O)NNC(=O)CSc2nnc(C(C)C)n2C)c1`, with 2.91%. `Cc1cc(C)cc(N(CC(=O)NCCSCc2ccco2)S(C)(=O)=O)c1`: the inhibition was 3.14%.

Consider `COc1ccc(NC(=O)CSc2ncnc3[nH]ncc23)cc1`, for which the inhibition was -1.87%. Then `CCOc1ccc(CCN2C(=O)C(=O)N([C@@H](CC(C)C)CN3CCC[C@H]3CN3C(=O)C(=O)NC[C@@H]3Cc3ccccc3)C[C@@H]2CC(C)C)cc1`, with -13.2%. In the case of `Cc1ccc(OCC(=O)N2CCN(S(=O)(=O)c3ccc(Cl)s3)CC2)cc1C` it was 90% (active); in that of `FC(F)(F)c1cccc(-c2nc3ccccc3n2C(c2ccccc2)c2nc3ccccc3[nH]2)c1` (configuration not stated), 8.62%. Then `COc1ccc(NC(=O)CCNS(=O)(=O)c2ccc3c(c2)c(=O)n(C)c(=O)n3C)cc1OC`, with -1.47%; and `O=C(CSc1ccccn1)N1CCN(S(=O)(=O)c2ccc(Cl)cc2)CC1`, with 1.72%; and `Cc1nc(C(F)(F)F)ccc1C(=O)N1CCC1(C)C(=O)NS(=O)(=O)c1ccc(F)cc1F` (configuration not stated), with 3.24%. Regarding `Cc1ccc(S(=O)(=O)NC2(C(F)(F)F)NC(=O)N(CCc3ccccc3)C2=O)cc1` (configuration not stated), the inhibition was -2.6%. For `CC(C)[C@H](NC(=O)c1ccc(F)cc1)C(=O)OCC(=O)NC(=O)c1cccn1C`, the inhibition is -1.33%. In the case of `O=C(O)C1=C(C(=O)O)C2CCC1C2` it was 6.95%. For `CN1CCN(C(=O)c2ccc(-c3cc4nc(NCc5cccnc5)n(C)c(=O)c4s3)cc2)CC1`, the inhibition was -2.23%.

For the molecule `Cc1ccc(OCC(=O)N2CCN(C(=O)c3cccnc3)CC2)cc1`, the inhibition is 50.4% (active).

Consider `COc1ccc(C(=O)/C=C/c2ccc(OC3CSC3)cc2)cc1`, for which the inhibition is 60.1% (active). Then `Cc1ccc(S(=O)(=O)NCCSC(C)(C)C)cc1`, with -0.527%; and `COc1ccc(/C=C/C(=O)c2cc(Br)ccc(=O)c2O)cc1`, with -0.626%; and `Nc1[nH][nH]c(=O)c1N=Nc1ccc2c(c1)OCO2`, with -4.76%. Then `Cc1cs/c(=N\N=C\c2ccc(O)cc2)n1Cc1ccco1`, with 50.6% (active); and `COC(=O)c1cccc([N+](=O)[O-])c1CS(=O)(=O)c1ccc(C)cc1`, with -6.03%; and `CCOC(=O)N1CCN(C(=O)CSc2nc(C)nc3c2c(=O)n(C)c(=O)n3C)CC1`, with -7.04%. Then `COc1ccc(CCNC(=O)CN(c2ccccc2)S(=O)(=O)c2ccccc2)cc1`, with -2.04%.

Take `NC(=O)C1(N2CCCCC2)CCN(C2CC(=O)N(Cc3ccc(N4CCCC4=O)cc3)C2=O)CC1` (configuration not stated): the inhibition was -18.3%. In the case of `C=CCOc1ccc(/C=C/C(=O)OCC(=O)NC(C)c2ccc(F)cc2)cc1` (configuration not stated) it was 29.1%.

For the molecule `Cc1cccc(Oc2c([N+](=O)[O-])c(=O)n(C)c3ccccc23)c1`, the inhibition is -38.4%. As to `Nc1nc(SCC(=O)N2CCN(S(=O)(=O)c3ccc(Cl)cc3)CC2)n[nH]1`, the inhibition is -6.16%. Then `COCc1cc(C)n(CC(=O)NCC2CCCO2)c(=O)c1C#N` (configuration not stated), with 2.55%. Then `COc1ccc(CN2C(=O)CN=C2Nc2ccc(C)cc2C)cc1`, with -8.98%; and `CCOC(=O)N1CCN(S(=O)(=O)c2ccc(Br)cc2)CC1`, with 8.56%; and `CCOc1ccc(CCN2C(=S)N([C@@H](CC(C)C)CN3CCC[C@@H]3CN3C(=S)NC[C@@H]3Cc3ccc(O)cc3)C[C@@H]2Cc2ccc(O)cc2)cc1`, with 51.8% (active). Then `CCC(C(=O)NC1CCCCC1)N(C(=O)c1snc(C(N)=O)c1N)c1ccc(OC)cc1OC` (configuration not stated), with 8.28%; and `CCOc1ccc(-c2noc(CCC(=O)NC3CCCC3)n2)cc1OC`, with 8.53%.

Regarding `O=C(Cc1ccccc1)N1CCN(S(=O)(=O)c2ccc([N+](=O)[O-])cc2)CC1`, the inhibition was -5.46%. For the molecule `COc1ccc(/C=C/C(=O)NC(=S)N2CCCC(C(N)=O)C2)cc1` (configuration not stated), the inhibition was -8.77%. For `COc1ccccc1N1CCN(C(=O)c2cc(-c3ccc(Br)cc3)on2)CC1`, the inhibition was 50% (active). Then `COC(=O)C[C@H]1C=C[C@@H](NS(=O)(=O)c2ccc(C)cc2)[C@@H](CO)O1`, with -0.992%; and `CC(=O)N1CCN(CC(c2ccccc2)c2ccccc2)CC1`, with -1.32%. As for `N#Cc1ncc(C(F)(F)F)cc1Oc1cccnc1`, the inhibition was -11%. Then `O=C(CC1SC(N2CCCC2)=NC1=O)Nc1ccc(C(=O)NCCc2ccc(F)cc2)cc1` (configuration not stated), with -2.4%; and `Cc1cc(C)cc(Oc2nc3c(C)cccn3c(=O)c2/C=C(\C#N)C(=O)NC2CCS(=O)(=O)C2)c1` (configuration not stated), with 50.3% (active). In the case of `COC(=O)c1cccc(NS(C)(=O)=O)c1` it was 1.19%; in that of `Cc1nc(-c2ccc(Cl)cc2)sc1C(=O)CBr`, 10.7%. Then `Cc1cccc(-c2nc(CS(=O)CC(=O)NC(C)CCc3ccccc3)c(C)o2)c1` (configuration not stated), with 0.721%; and `CSCCC(C(=O)NC1=NCCS1)N1C(=O)c2ccccc2C1=O` (configuration not stated), with 1.85%; and `COc1ccccc1N1CCN(C(=O)c2cc(=O)c3cc(C)cc(C)c3o2)CC1`, with 72.9% (active). For `Cc1cc2nc3n(c2cc1C)CC1CC(C(=O)NCCC(C)C)N(C)C31` (configuration not stated), the inhibition was 6.24%. With `CCOc1ccc(C(C)=O)cc1COC(=O)CNC(=O)c1cccs1`, the inhibition was 4.34%. In the case of `Cc1ccc(-c2nn(-c3ccccc3)cc2/C=C/C(=O)Nc2cccc(S(N)(=O)=O)c2)cc1` it was 41.1% (active); in that of `COC(=O)[C@H](CC(C)C)NC(=O)N1CCCCC1C` (some centres not stated), -4.31%; in that of `Nc1ccn(CC(=O)N2CCN(c3ccccn3)CC2)c(=O)n1`, -9.67%. Then `Cc1cccc(N2CCN(C(=O)c3cc4c(=O)[nH]c5ccccc5c4n3C)CC2)c1C`, with 88.2% (active); and `O=C(Cc1ccccn1)c1ccc(O)cc1O`, with 9.45%; and `C=C1CCN([C@@H](Cc2ccccc2)C(=O)N2CCOCC2)S(=O)(=O)c2ccccc21`, with 5.72%. In the case of `Cc1ccccc1N1CC(C(=O)Nc2ccc(S(=O)(=O)N3CCCC3)cc2)CC1=O` (configuration not stated) it was 7.48%. On to `COc1cccc(NC(=O)CC2C(=O)NCCN2C(=S)Nc2ccc(F)cc2)c1` (configuration not stated), for which the inhibition was 9.02%. Take `COc1ccccc1N1CCN(C(=O)C(=O)N/N=C/c2ccccc2F)CC1`: the inhibition was 2.46%. Then `CN(CC(=O)Nc1ccc(OC(F)F)cc1)S(=O)(=O)/C=C/c1ccccc1`, with 1.52%; and `O=S(=O)(c1cccc(C(F)(F)F)c1)N1CCN(c2cnccn2)CC1`, with -1.02%; and `CCCCn1nnnc1C(c1ccccc1)N1CCN(c2ccccc2OC)CC1` (configuration not stated), with 1.91%.

In the case of `CC(C)CCN1CCN(C/C=C/c2ccco2)CC1CCO` (configuration not stated), the inhibition is 2.4%. Then `Cc1cccc(C)c1-n1nnnc1C(CCc1ccccc1)N1CCN(C/C=C/c2ccccc2)CC1` (configuration not stated), with 39.8% (active); and `O=C(CSc1nnnn1C1CCCC1)Nc1ccc2c(c1)OCCO2`, with 0.834%; and `CC(C)(C)C1CCC(=NNC(=O)c2ccc(Br)o2)CC1` (configuration not stated), with -9.46%. As for `CCC(=C/c1sc2ccc3ccccc3c2[n+]1C)/C=C1\Sc2ccc3ccccc3c2N1C`, the inhibition was 1.97%. `CCOC(=O)C1CCN(C(=O)COc2cc(C)c(Br)c(C)c2)CC1`: the inhibition is 74.6% (active). With `CCCCC[C@H](C)N1C[C@@H](COCc2ccccc2)Oc2cc(N3CC[C@@H](N(C)C)C3)ccc2S1(=O)=O`, the inhibition was 1.65%.

On to `Oc1ccc2ccccc2c1N=Nc1nccs1`, for which the inhibition was 58.9% (active). Take `COc1cc2c(cc1NC(=O)CN1CCN(S(=O)(=O)c3ccc(F)cc3)CC1)oc1ccccc12`: the inhibition is 3.04%. As to `C=CCNc1nc(N)c(C(=C(C#N)C#N)c2ccccc2)s1`, the inhibition is -6.63%. Then `CCCc1ccc(OCC(O)CN2CCN(C(=O)OCC)CC2)cc1` (configuration not stated), with 22.6%; and `CC(=O)NC1=NN(C(C)=O)C(C)(CCS(=O)(=O)c2ccc(Cl)c(Cl)c2)S1` (configuration not stated), with -4.01%. Then `CCN(CC)S(=O)(=O)c1ccc(Cl)c(C(=O)NC(C)C(c2cccs2)N2CCCC2)c1` (configuration not stated), with -5.7%; and `COc1ccc(NC(=O)/C(Cl)=C(/Cl)S(=O)Cc2ccc(C)cc2)cn1` (configuration not stated), with 68.1% (active).

On to `CC1CN(C2CCN(C(=O)COc3ccccc3)CC2)CC(C)O1` (configuration not stated), for which the inhibition is -0.0245%. In the case of `C=CCn1c(C(C)NC(=O)CC)nc2ccccc21` (configuration not stated) it was -24.2%; in that of `CC(=O)c1ccc(NC(=S)N(Cc2ccccc2)C(C)C2CC2)cc1` (configuration not stated), -3.28%; in that of `CCCC(c1nnnn1C(C)(C)C)N1CCN(Cc2ccccc2)CC1` (configuration not stated), 12.5%. Take `COc1ccc([C@H]2CC(=O)C=C(c3ccc(OC(F)(F)F)cc3)C2)cc1OC`: the inhibition was 31%. Then `CCc1nc2ccc(C(=O)Nc3cc(-c4ccccc4)ccc3OC)cn2c1N(CC)CC(=O)N(C)C`, with 17%. On to `COc1ccc(/C=C/C(=O)c2ccc(OC)cc2O)cc1`, for which the inhibition is 73.8% (active). Then `O=C(Nc1ccc2c(c1)CCC2)c1ccc(Br)s1`, with -9.47%; and `CC1CCCCC1NC(=O)/C(C#N)=C/C=C/c1ccccc1[N+](=O)[O-]` (configuration not stated), with 8.62%.
